Screening results from PubChem.
Mdm2 MdmX PPI: human Mdm2/MdmX binding inhibition; SaOS-2 split-luciferase Mdm2/MdmX complementation, luminescence; 330,000 tested, 3% active; O15151+Q00987; inhibition, % at 8 µM;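 active = inhibition of at least 50% at 8 µM in the primary screen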
Target sequence (O15151 whole entry, looked up): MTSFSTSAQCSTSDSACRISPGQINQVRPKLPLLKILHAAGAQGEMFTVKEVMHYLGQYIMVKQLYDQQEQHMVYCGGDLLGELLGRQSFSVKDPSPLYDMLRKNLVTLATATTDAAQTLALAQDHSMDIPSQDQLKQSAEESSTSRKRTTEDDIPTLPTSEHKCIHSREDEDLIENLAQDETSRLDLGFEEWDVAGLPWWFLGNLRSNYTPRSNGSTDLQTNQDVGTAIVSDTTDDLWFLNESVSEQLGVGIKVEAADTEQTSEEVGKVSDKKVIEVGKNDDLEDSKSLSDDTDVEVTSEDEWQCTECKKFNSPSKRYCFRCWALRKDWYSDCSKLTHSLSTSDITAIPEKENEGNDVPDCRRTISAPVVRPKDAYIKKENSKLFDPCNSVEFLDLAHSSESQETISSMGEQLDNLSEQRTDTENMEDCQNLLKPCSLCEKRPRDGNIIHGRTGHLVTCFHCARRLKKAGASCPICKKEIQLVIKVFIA
Target sequence (Q00987 whole entry, looked up): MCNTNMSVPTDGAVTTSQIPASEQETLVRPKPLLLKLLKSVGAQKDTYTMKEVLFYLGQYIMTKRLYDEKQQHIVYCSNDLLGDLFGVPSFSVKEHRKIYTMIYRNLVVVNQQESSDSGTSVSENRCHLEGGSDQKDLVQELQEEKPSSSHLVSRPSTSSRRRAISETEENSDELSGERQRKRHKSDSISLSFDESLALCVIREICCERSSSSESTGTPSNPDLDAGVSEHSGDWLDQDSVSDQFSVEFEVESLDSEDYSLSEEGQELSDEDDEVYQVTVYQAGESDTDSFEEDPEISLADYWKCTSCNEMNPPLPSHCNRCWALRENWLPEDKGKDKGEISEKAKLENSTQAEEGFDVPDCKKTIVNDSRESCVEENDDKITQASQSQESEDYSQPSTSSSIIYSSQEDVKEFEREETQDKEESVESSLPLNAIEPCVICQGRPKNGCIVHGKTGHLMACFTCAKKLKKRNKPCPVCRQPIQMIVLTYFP
SKKanGAS inh: blocks kanamycin growth of S. pyogenes SKKanGAS strain | BacTiter-Glo, 6 h | inhibition, % at 7.5 µM | 300,000 tested, 1.3% active;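 active = mean replicate score, as percent of positive control median, at least 50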;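 also: strain carries kanamycin resistance gene driven by streptokinase promoter and grows in 40 µg/ml kanamycin; loss of luminescence reflects streptokinase promoter inhibition or plain growth inhibition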
CSC inhib: cancer stem cell inhibition; cancer stem cell-like cells viability, luminescence; AID 2717; inhibition, % at 7.5 µM; 300,000 tested, 1.1% active; in the data active = inhibition above about 75%; tested in HMLE shEcad cells
Beta apoptosis: blocks beta cell apoptosis; INS-1E cytokine-induced death, ATP luminescence, 48 h; percent of positive-control rescue, neutral wells zero; protection from apoptosis, % (test concentration not listed); 300,000 tested, 0.8% active; AID 435005;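 active = Every replicate reaches about 75%, or at least half do and their mean reaches it too, limit read from the data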;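 also: higher means more ATP so stronger rescue from cytokine killing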
MPTP block: inhibitors of mitochondrial permeability transition pore; isolated mouse mitochondria, Ca2+ swelling absorbance, 30 min; inhibition, % at 10 µM; 360,000 tested, 1.4% active;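 active = inhibition of 50% or more, scaled per plate between neutral and stimulator controls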
GRIN3A LBD mod: NR3A (human) ligand-binding domain modulation | 340,000 tested, 2.5% active | NR3A LBD differential scanning fluorimetry, Tm shift; 0% = protein alone, 100% = glycine-bound protein | AID 1259313 | Tm shift relative to glycine control, % at 25 µM;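 active = melting temperature shift of at least 10% of the positive control shift, at one fixed dose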
Mdm2-MdmX conf: confirmation of human Mdm2/MdmX interaction inhibitors | shares compounds with Mdm2 MdmX PPI | Mdm2-MdmX binding, luminescent assay | inhibition, % at 8 µM | 10,000 tested, 55% active; in the data active = inhibition above about 40%
Full FLuc ctr: full-length luciferase inhibition in Mdm2/MdmX counter-screen | shares compounds with Mdm2 MdmX PPI | SaOS-2 full-length luciferase counterscreen, luminescence | AID 504607 | 6,200 tested, 77% active | inhibition, % at 8 µM;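 active = mean inhibition at 8 µM reaching about 37%, which flags the compound as non-specific, limit read from the data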;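 also: p53-null SaOS-2 cells with luciferase driven by a doxycycline-inducible promoter; compound on cells about two nights before reading with doxycycline added after day one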
Numbers stand for hits; i = inactive; ? = inconclusive; nt = not tested or not shown. Most compounds without a hit are left out; they make up all but 6.9% or so of the library.

SMILES	Mdm2 MdmX PPI	SKKanGAS inh	CSC inhib	Beta apoptosis	MPTP block	GRIN3A LBD mod	Mdm2-MdmX conf	Full FLuc ctr
Cc1cc(C)c2c(n1)nn1c(N3CCN(c4ccccc4C)CC3)cc(C)nc21	64	nt	i	i	i	i	i	nt
COc1ccc(C2SCCN2C(=S)Nc2ccc(Cl)cc2)cc1 (centres undefined)	i	i	nt	nt	i	i	nt	nt
CC(C)=CCN1CCN(Cc2cnc(C)s2)CC1CCO (centres undefined)	i	i	i	i	i	i	nt	nt
CC(C)=CCc1c(O)cc(O)c2c(=O)c3c(CC=C(C)C)c(O)ccc3oc12	93.8	105.8	i	i	nt	26.4	i	nt
NC(=O)[C@@H]1CC2(CC(c3cccc(NC(=O)COc4ccc(Cl)cc4)c3)=NO2)CN1C(=O)COc1ccc(Cl)cc1 (some centres undefined)	59	i	i	i	i	23	i	nt
Cn1nc(-c2ccccn2)nc2c(=O)n(C)c(=O)nc1-2	66	52	120	127	i	i	80	i
COc1ccc(NC(=O)c2sc3ncn(CC(=O)N4CCN(c5ccccn5)CC4)c(=O)c3c2C)c(OC)c1	i	i	i	nt	i	i	nt	nt
COc1ccc(-c2nn3c(-c4ccccc4)nnc3s2)cc1	i	i	i	i	i	i	nt	nt
COc1ccc(OCc2cccc(C(=O)Nn3cc([N+](=O)[O-])cn3)c2)cc1	79	i	i	i	i	i	71	i
O=C(N/N=C/c1ccc2c(c1)OCO2)c1ccc(COc2cccc3cccnc23)cc1	i	i	i	i	i	i	nt	nt
COc1ccccc1OCCC(=O)NNC(=O)c1ccccc1F	i	nt	nt	i	i	i	nt	nt
Cc1cc(C)nc(SCC(=O)Nc2ncc(Cc3ccc(Cl)c(Cl)c3)s2)n1	51.9	i	i	i	i	i	i	nt
O=C(NCCc1c[nH]c2ccccc12)C(=O)NCC1OCCN1S(=O)(=O)c1ccccc1 (centres undefined)	i	i	i	i	i	i	nt	nt
COc1ccc(CN(C(=O)c2ccco2)c2ccc(C)c(C)c2)cc1	58	i	i	i	i	i	57	60
Cc1ccc(NC(=O)N2N=C(c3ccc(F)cc3)CC2c2ccc(F)cc2)cc1 (centres undefined)	i	i	i	i	i	19	nt	nt
O=C(Cn1nc(-c2ccccc2)oc1=O)OCC(=O)c1ccc(F)c(F)c1	i	nt	nt	i	i	i	nt	nt
Fc1ccc(Nc2nc(-c3ccncc3)cs2)cc1	i	i	i	i	i	i	nt	nt
CCN1C(=O)[C@H]2[C@H]3CN=C(SCc4ccc(C#N)cc4)N3[C@@](Cc3ccccc3)(C(=O)OC)[C@H]2C1=O	i	nt	nt	nt	i	i	nt	nt
Cc1ccc(Cc2cnc(NC(=O)CN3CCOCC3)s2)cc1Cl	i	i	i	i	i	i	nt	nt
O=C1C(=O)c2ccccc2C([O-])=C1[n+]1ccccc1	i	i	nt	i	i	i	nt	nt
COC(=O)CC1C(=O)NCCN1Cc1cn(-c2ccc(C)cc2)nc1-c1cccc(C)c1 (centres undefined)	i	i	i	i	i	i	nt	nt
CCOC(=O)[C@]12CCCC=C1N(Cc1ccccc1)C(=O)[C@H](CC(=O)N1CCOCC1)C2	nt	nt	nt	nt	i	nt	nt	nt
Nc1ncn(C2O[C@H](CO)[C@@H](O)[C@H]2O)c(=O)n1 (some centres undefined)	53.6	nt	i	i	nt	nt	64.5	56.8
CC(=O)NC1C(=O)N(CCc2ccccc2)c2ccc(Br)cc21 (centres undefined)	nt	nt	nt	nt	i	i	nt	nt
CC1Cc2ccccc2N1Cc1cc(=O)c(OCC(=O)NCCc2ccccc2)co1 (centres undefined)	i	i	i	nt	i	i	nt	nt
SMILES	Mdm2 MdmX PPI	SKKanGAS inh	CSC inhib	Beta apoptosis	MPTP block	GRIN3A LBD mod	Mdm2-MdmX conf	Full FLuc ctr
C/C(=N\NC(=O)C(=O)Nc1cccc(Cl)c1)c1ccncc1	i	i	i	80.9	i	i	nt	nt
CC(=O)O[C@H]1C(=O)[C@@]2(C)[C@H]([C@H](OC(=O)c3ccccc3)[C@]3(O)C[C@H](OC(=O)[C@H](O)[C@@H](NC(=O)c4ccccc4)c4ccccc4)C(C)=C1C3(C)C)[C@]1(OC(C)=O)CO[C@@H]1C[C@@H]2O	65	nt	i	i	i	i	64	57
COc1ccc2c(c1)O[C@H](c1ccc3c(c1)OCO3)[C@@H](O)C2=O	50	i	i	i	i	i	i	nt
CCCN(CCC)c1ncnc2nc[nH]c12	71.8	i	i	i	i	i	64.0	i
CCOc1ccc(-n2c(C)c(C(C)=O)c3cc(OC(C)=O)ccc32)cc1	76	i	i	i	i	i	80	53
CCC(=O)NC(=S)Nc1ccc(NC(=O)c2cc3ccccc3o2)c(OC)c1	54	i	i	i	i	i	i	nt
N#CCC(=O)N/N=C/c1cn(Cc2cccc3ccccc23)c2ccccc12	66	i	i	i	i	i	64	55
O=C(c1cc(Br)c(Br)s1)N1CCc2ccccc2C1	i	nt	i	i	i	i	nt	nt
O=C(NCc1ccc2c(c1)OCO2)c1nc(S(=O)(=O)Cc2ccccc2)ncc1Cl	63.0	i	nt	nt	i	i	44.9	i
c1ccc(CNc2ncnc3c2cnn3Cc2ccccc2)cc1	58	i	i	i	i	i	55	70
COc1ccc(C(=O)Nc2ccc(NC(=O)c3ccccc3)cc2)cc1S(=O)(=O)N1CCOCC1	85.6	i	i	i	i	32.3	i	nt
N#CC1=C(N)OC2=C(CCc3ccccc32)C1c1ccccc1 (centres undefined)	74	i	i	i	i	i	52	143
COc1cccc(-c2ccc(C#N)c(OC(=O)c3c(Cl)cccc3Cl)n2)c1	83	i	77	i	i	i	i	nt
CCCC12C(=O)C(C)(C(c3ccccc3)=C1c1ccccc1)C1C(=O)N(c3ccc(C)cc3)C(=O)C12 (centres undefined)	80	i	i	105	i	i	80	69
Cc1ccc(Nc2nc(N3CCOCC3)c3ccccc3n2)cc1	i	i	i	i	i	i	nt	nt
Cc1c(Cl)cccc1NC(=S)N1CCCN(Cc2ccc(F)cc2)C1	i	i	i	i	i	i	nt	nt
O=C(Nc1nc2ccc([N+](=O)[O-])cc2s1)c1c(F)cccc1F	i	i	i	i	i	i	nt	nt
Cc1cc(C)cc(C(=O)Nc2nc3ccccc3[nH]2)c1	i	?	i	i	i	i	nt	nt
CCN(CC)c1ccc(/C=N/NC(=O)c2ccoc2C)c(O)c1	i	i	i	101	i	i	nt	nt
COc1cccc(/C=N/NC(=O)Cn2nc([N+](=O)[O-])cc2C)c1	i	i	i	i	i	i	nt	nt
